Screening results: PubChem, National Center for Advancing Translational Sciences (NCATS)
S-ASM inh: Inhibitors of Secretory Acid Sphingomyelinase (S-ASM): qHTS; AID 504937, 2011; 0.006% of 340,000 active; Potency, µM (top dose mostly 57.5 µM), for inactives: at the highest dose activity change, negative = inhibition, most hits filed as inhibitors; placental ASM, HMU-PC fluorogenic substrate, 60 min; also: potency is read from the fitted curve at half-maximal effect
Target sequence (P17405 47-631 limits assumed): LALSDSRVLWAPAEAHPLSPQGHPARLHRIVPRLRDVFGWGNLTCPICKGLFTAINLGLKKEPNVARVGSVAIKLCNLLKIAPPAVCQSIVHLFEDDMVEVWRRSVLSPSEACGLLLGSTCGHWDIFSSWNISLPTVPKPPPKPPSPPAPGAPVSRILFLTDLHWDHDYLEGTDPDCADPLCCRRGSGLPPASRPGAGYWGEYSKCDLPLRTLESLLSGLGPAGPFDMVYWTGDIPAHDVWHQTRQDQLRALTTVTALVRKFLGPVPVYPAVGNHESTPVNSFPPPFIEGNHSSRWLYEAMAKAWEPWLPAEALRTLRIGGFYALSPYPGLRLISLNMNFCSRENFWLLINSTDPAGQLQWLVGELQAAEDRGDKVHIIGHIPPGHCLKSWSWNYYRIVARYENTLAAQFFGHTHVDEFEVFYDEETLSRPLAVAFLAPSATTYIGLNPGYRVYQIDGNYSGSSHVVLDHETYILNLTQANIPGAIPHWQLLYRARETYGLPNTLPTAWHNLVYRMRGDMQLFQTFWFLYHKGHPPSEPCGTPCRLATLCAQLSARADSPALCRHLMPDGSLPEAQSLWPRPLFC
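Fluorogenic HMU-PC substrate (9 uM final) is turned over by placental ASM in 60 min at 37 C after a 10 min compound preincubation. Reaction ended by alkaline stop (pH 10), with fluorescence read at 386/447 nm.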
gsp antagonist: qHTS for Antagonists of gsp, the Etiologic Mutation Responsible for Fibrous Dysplasia/McCune-Albright Syndrome: qHTS | gsp-mutant cells, cAMP HTRF, 30 min | Potency, µM (highest dose often 76.9 µM), for inactives: at the highest dose activity change, negative = inhibition, actives largely listed as inhibitors | 0.4% of 340,000 active; calls by dose curve; cell line not stated here;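 also: intracellular cAMP measured with PDE inhibitor Ro 20-1724 present during compound exposure; potency is read from the fitted curve at half-maximal effect; % is scaled to controls: 0 for no effect and ±100 for the full control effect; nearly all actives have a fitted effect of over 65% in size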
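Measurement of cellular cAMP by homogeneous time-resolved fluorescence following a 30 min compound exposure at 37C. The PDE inhibitor […] was present throughout; the assay buffer was DPBS with 0.05% BSA and 0.005% Tween 20.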
RXFP1 agonist: qHTS Assay for Agonists of the Relaxin Receptor RXFP1. Relaxin receptor 1 (Homo sapiens), Q9HBX9. HEK293T-RXFP1 cAMP TR-FRET, 30 min; response scale: percent of porcine relaxin response, buffer zero. Potency, µM (doses to about 57.5 µM), for inactives: at the highest dose activation, most hits filed as activators. 0.3% of 370,000 active; also: potency is read from the fitted curve at half-maximal effect; % is scaled to controls: 0 for no effect and ±100 for the full control effect; nearly all actives have a fitted effect of over 60% in size
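Agonist response is measured as cAMP accumulation in an RXFP1-transfected HEK293T line under PDE4 inhibition. Values are scaled between buffer-only and 29 nM porcine relaxin, and EC50s come from standard Hill equation fits.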
RXFP1 antagonist: qHTS Assay for Antagonists of the Relaxin Receptor RXFP1; Relaxin receptor 1 (Homo sapiens), Q9HBX9; HEK293-RXFP1, relaxin-stimulated cAMP HTRF, 30 min; stronger effect = lower value; activity change, negative = inhibition, % at 57.5 µM; 0.59% of 350,000 active;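 active = activity change of -60% or lower, but not beyond a set lower limit; inconclusive = change between -60% and -40%, or beyond the set limit; inactive = change above -40%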; also: % is scaled to controls: 0 for no effect and ±100 for the full control effect
Integrin act MD: qHTS for Activators of Integrin-Mediated Alleviation for Muscular Dystrophy; alpha7betagal myoblasts, beta-gal FDG fluorescence, 48 h; Potency, µM (titrated, usually from 38.3 µM), inactives show at the highest dose activation, hits mostly activators; 0.064% of 350,000 active; AID 624291, 2012;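 also: potency is read from the fitted curve at half-maximal effect; 100% = response of the positive control SU9516; nearly all actives have a fitted effect of over 60% in size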
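alpha7betagal+/- myoblasts (passage 13, 250/well) treated 48 h at 37C with compounds at 1:260 dilution of DMSO stock. Lysed, then beta-galactosidase activity read as FDG fluorescence (ex 480/em 540) after 30 min, with pre-read for autofluorescence.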
gsp ag: qHTS for Agonist of gsp, the Etiologic Mutation Responsible for Fibrous Dysplasia/McCune-Albright Syndrome: qHTS; AID 624287, 2012; 0.13% of 340,000 active; gsp mutant cells, cAMP HTRF, 30 min; Potency, µM (doses to about 76.9 µM), for inactives: top-dose activation (cAMP increase), actives largely listed as activators; active = well fitted activation curve with a large enough effect; inconclusive = small, poorly fitted or top-dose-only effect, or another doubt; inactive = no such curve, though single readings can be large or run the other way; cell line not stated here;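 also: phosphodiesterase inhibitor Ro 20-1724 added with compounds to block cAMP breakdown; potency is read from the fitted curve at half-maximal effect; nearly all actives have a fitted effect of over 60% in size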
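Cells stably selected in G418 were plated at 2000/well, grown 16-24 hr, then given compounds in DMSO with the PDE inhibitor […] (300 uM solution added) for 30 min at 37C; cAMP was read by HTRF.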
* marks the source's active call; other numbers are inactive results; ? = inconclusive; . = not tested or not shown; [ ] = another dose, or the depositor's remark. Shown are actives, neighbours in structure and some others; about 1.1% of the full set was active somewhere. Unless noted, calls follow the shape of the dose curve; as a rule, active = well fitted curve in the direction sought with a large enough effect; inconclusive = small, poorly fitted or top-dose-only effect, or another doubt; inactive = no such curve, though single readings can be large; an effect the other way counts as inactive or inconclusive.

SMILES	S-ASM inh	gsp antagonist	RXFP1 agonist	RXFP1 antagonist	Integrin act MD	gsp ag
CSc1ccc(CNC(=O)CCn2ccc3cc(S(=O)(=O)N4CCC(C)CC4)ccc32)cc1	.	.	0.2%	-9.2	.	.
N#C/C(=N\Nc1ccc(S(=O)(=O)N2CCOCC2)cc1)C(N)=S	-9.9%	-21.1%	-0.4%	-21.7	6.1%	5.5%[15.4 µM]
CN(C)c1ccc(-n2cccc2/C=C/[N+](=O)[O-])cc1	-7.1%	-43.2%	0.1%	-82.8*	-49.4%	-7.0%[15.4 µM]
O=C(NCc1ccccc1F)c1ccc(S(=O)(=O)N2CCCCCC2)cc1	1.6%	3.2%	-1.2%	8.8	?	-4.0%
CC(C(=O)NCC1CCCCC1)N(C)Cc1ccc(Br)cc1 (centres undefined)	-2.8%	1.0%	-2.4%	-11.7	-6.3%	3.2%[15.4 µM]
Cc1cc(C)c2oc(C(=O)Nc3ccc(S(=O)(=O)Nc4ncccn4)cc3)cc(=O)c2c1	.	.	11.9%	4.7	.	.
CCSc1nnc(NC(=O)C(C)(C(F)(F)F)C(F)(F)F)s1	6.1%	22.4µM*	2.4%	-14.7	17.7%	6.9%
O=C(CNC(=O)c1cccc(F)c1)OCc1cc(=O)n2cc(Br)ccc2n1	1.2%	3.2%	?	.	-13.5%	?
O=C(NC(=S)Nn1cnc2c(cnn2-c2ccccc2)c1=O)c1ccc(Oc2ccccc2)cc1	-1.0%	1.6%	-0.2%	.	8.3%	-26.2%
COc1ccc(-n2c(=O)c3ccc(C(=O)NCc4ccc(C)cc4)cc3n(CC(=O)Nc3cccc(F)c3)c2=O)cc1	.	.	31.6µM*	.	.	.
COc1ccccc1CNS(=O)(=O)c1ccc(Cl)s1	7.0%	-2.6%	1.0%	13.6	6.31µM*	20.9%[15.4 µM]
CN(C)[C@@H]1C(=O)C(C(N)=O)=C(O)[C@@]2(O)C(=O)C3=C(O)c4c(O)cccc4C[C@H]3C[C@@H]12	.	.	.	-6.0	.	.
O=c1c2ccccc2cnn1Cc1n[nH]c(=S)n1-c1ccc(F)c(Cl)c1	-1.9%	6.2%	15.8µM*	4.9	4.2%	61.4%[15.4 µM]
O=C(Nc1onc2c1CCCC2)c1ccccc1	.	.	1.9%	-3.7	.	.
COc1cc(C=NNc2ccccc2)ccc1OC(=O)c1ccccc1	.	.	.	-0.4	-23.8%	-0.5%
CC(=O)NO	-1.0%	-1.5%	.	-17.9	.	.
Fc1ccccc1/C=N/n1c(C2CCCCC2)n[nH]c1=S	-6.2%	-27.3%	-0.3%	-12.2	0.0%	-22.7%
COc1ccccc1OCC(=O)N(Cc1ccco1)Cc1ccccc1F	.	.	-2.0%	-61.8*	.	.
O=C(CCCn1c(=S)[nH]c2cc3c(cc2c1=O)OCO3)NCc1ccccc1Cl	0.0%	20.4%	?	-107.5*	2.7%	?
CS(=O)(=O)c1ccc(C(=O)OCC(=O)NC23CC4CC(CC(C4)C2)C3)cc1[N+](=O)[O-]	.	0.2%	-0.3%	-64.9*	-52.0%	-1.3%[15.4 µM]
COCc1c(C(=O)N/N=C(/C)c2ccc(OCc3ccccc3)cc2)nnn1-c1nonc1N	0.4%	11.7%	-1.0%	16.9	10µM*	?
N#C/C(=C\c1cccc(O)c1)C(=O)Nc1ccc2c(c1)OCCO2	3.2%	3.5%	-0.1%	-22.7	-6.1%	?
CCC(C)Sc1cc(-c2nc3cc(C)ccn3c2NC2CCCCC2)ccc1OC (centres undefined)	152.4%	31.6µM*	.	.	-40.9%	?
CN1[C@@H]2CC[C@H]1CC(OC(=O)[C@H](CO)c1ccccc1)C2 (some centres undefined)	8.3%	0.6%	0.5%	.	.	.
